This passage reports Potency results from PubChem BioAssay AID922 (National Center for Advancing Translational Sciences (NCATS), 2007).

Records with an inconclusive call do not appear. Calls of active or inactive are those of the source. Calls come from the whole dose curve; as a rule, active = well fitted inhibition curve with a large enough effect in the signal ratio, with a control signal flat; inconclusive = small, poorly fitted or top-dose-only effect, or effect the other way; inactive = flat fitted curve, though single readings scatter; the % refers to the signal ratio.

The nature of this experiment: Confirmation Concentration-Response Assay for Identification of Small Molecule Antagonists of Stat Signaling Pathway. As to conditions: SIE-bla cells, IL-6 stimulated, beta-lactamase ratio, 5 h; series mostly up to 38.3 µM. From the text:
NIH Molecular Libraries Screening Centers Network [MLSCN] NIH Chemical Genomics Center [NCGC] MLSCN Grant: None NCGC Assay Overview: This assay is a retest of actives identified from the Stat signaling pathway assay (PubChem AID 446). The Stat assay is cell-based and measures Interleukin 6 (IL-6) mediated modulation of a beta-lactamase reporter gene controlled by a STAT inducible element (SIE-bla cells, Invitrogen). IL-6 is a cytokine that signals via the JAK/STAT pathway and is implicated in cancer and inflammation. SIE-bla cells are induced by IL-6 at 40 pM EC50 and inhibited by the pan JAK inhibitor, 2-(1,1-Dimethylethyl)-9-fluoro-3,6-dihydro-7H-benz[h]-imidaz[4,5-f]isoquinolin-7-one, at approximately 10 nM IC50. Plated cells were incubated overnight and on the following day, stimulated with 40 pM IL-6 for 5 hrs. The assay was stimulated with an EC50 of IL-6 to retest inhibitors of STAT signaling.
NCGC Assay Protocol Summary: Cells were trypsinized, washed in assay medium (AM, OPTI MEM with 0.5% fetal bovine serum, 0.1 mM nonessential amino acids, 1 mM sodium pyruvate, 10mM HEPES pH 7.3, 100U/ml penicillin, and 100 ug/ml streptomycin) and suspended at […] in AM. Approximately 2500 cells in 5 uL/well was dispensed into 1536-well plates and the cells were incubated overnight at 37 C. 23 nL of compound were delivered by a pin tool and 1 uL of IL-6 (40 pM final concentration in AM) was added. After plates were incubated at 37 C for 5 hrs, 1uL of detector mix (LiveBLAzerTM, Invitrogen) was added, the plates incubated at room temperature for 2.5 hrs, and fluorescence intensity at 460 and 530 nm emissions was measured at 405 nm excitation by an Envision (Perkin Elmer).
Turning to `O=C(O)CCc1c2ccc(=O)c(O)c-2oc2c(O)c(O)ccc12`, the Potency is 10 µM (active). For `CSc1ncnc2c1ncn2CC(=O)[C@H]1CC[C@H]2[C@H]3CCC4=CC(=O)CC[C@@]4(C)[C@@H]3CC[C@@]12C`, the Potency is 2.51 µM (active).

For `C=C1C(=O)O[C@@H]2[C@H]3O[C@]3(C)CCC=C(C)CC[C@@H]12`, the Potency was 7.94 µM (active). Turning to `C=C1C(=O)O[C@@H]2[C@@H]1CC/C(C)=C\CC[C@@]1(C)O[C@H]21`, the Potency was 25.1 µM (active). With `COc1ccc(C[C@@H]2C(=O)N[C@H](C)C(=O)N(C)[C@@H]3Cc4ccc(cc4)Oc4cc(ccc4O)C[C@H](C(=O)N[C@@H](C)C(=O)N[C@H](C)C(=O)N2C)N(C)C3=O)cc1` the figure was 0.199 µM (active). In the case of `CCN(CC)CCNC(=O)c1cc(S(C)(=O)=O)ccc1OC`, the Potency result was “inactive”. In the case of `OCc1ccncc1.OCc1ccncc1.[Cl][Pt]([Cl])([Cl])[Cl]` it was 10 µM (active). In the case of `OC[C@@H]1CCC[C@H](n2cnc3c(=S)nc[nH]c32)O1` it was “inactive”. With `COc1cc(/C=C\C(=O)N2CCCCC2=O)cc(OC)c1OC` the figure was 12.6 µM (active); with `ClC(=Nc1cccc2ccccc12)N(c1ccccc1)c1ccccc1`, “inactive”. Turning to `O=C(O)c1c(Br)c(Br)c(Br)c(Br)c1C1c2ccc(O)cc2Oc2cc(O)ccc21`, the Potency is 7.94 µM (active).

On to `CN(C)S(=O)(=O)c1ccc2c(c1)/C(=C/c1cc3c([nH]1)CCCC3)C(=O)N2`, for which the Potency was 2.51 µM (active). With `COc1cccc2c1[C@H](CO)N1[C@H](C#N)[C@@H]3C[C@H](C(=O)O)[C@@H]([C@@H]1C2)N3C` the figure was 10 µM (active); with `O=C1C(SCCO)=C(SCCO)C(=O)c2ccccc21`, 6.31 µM (active); with `NCCSc1nc2ccccc2s1`, 7.94 µM (active). Regarding `O=C(Nc1ccc(N2CCN(C(=O)c3ccccc3)CC2)c(Cl)c1)c1ccc(Br)o1`, the Potency is 10 µM (active).

In the case of `CCC(=O)Nc1nc(C)c(Oc2ccccc2)c(=O)[nH]1`, the Potency entry is “inactive”. With `NS(=O)(=O)c1ccc(N=Nc2cc3ccccc3c(C(=O)O)c2O)cc1` the figure was 6.31 µM (active); with `O=C1Nc2ccc(I)cc2/C1=C/c1cc(Br)c(O)c(Br)c1`, 12.6 µM (active); with `CCOC(=O)c1[nH]c2cc3c(cc2c1NC(=O)CN1CCc2ccccc2C1)OCO3`, 15.8 µM (active). As to `Cn1c(NCc2ccccc2)nc2c1c(=O)n(Cc1ccc(Br)cc1)c(=O)n2C`, the Potency was 15.8 µM (active).

For the compound `CC1CCN(CC[S-])CC1.O.O.[Cl][Pt]`, the Potency was 25.1 µM (active). With `CCCCSc1nc(N)c(C#N)c(-c2cccs2)c1C#N` the figure was 15.8 µM (active).
